Data: PubChem BioAssay (NCATS)
Inconclusive results are not listed. Values without a mark were called inactive. Calls of active or inactive are those of the source. Calls follow the shape of the dose curve; as a rule, active = well fitted inhibition curve with a large enough effect; inconclusive = small, poorly fitted or top-dose-only effect; inactive = flat fitted curve, though single readings scatter. Peptide text beside a SMILES is read from it.

Each compound was assayed on CP191 (assay: qHTS profiling for inhibitors of Plasmodium falciparum proliferation (AID 504749; also: nearly all actives have a fitted effect of over 60% in size;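 as to activity, negative = inhibition: 0% = DMSO vehicle and full inhibition = artemisinin control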)). Settings: P. falciparum in erythrocytes, SYBR Green DNA, 72 h; series mostly up to 12.8 µM; activity, negative = inhibition: at the top concentration.
Summary of the method: (§1)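 Quantitative HTS: compounds pinned into medium, infected erythrocytes added (0.3% parasitemia, 2.5% hematocrit), 72 h culture at 37 C under 5% CO2. Saponin/Triton lysis with SYBR Green I, overnight RT, then fluorescence read.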
Potency is read from the fitted curve at half-maximal effect.

| Compound | activity, negative = inhibition | Potency |
| --- | --- | --- |
| CN(C)CCCOC1C(C(O)CO)OC2OC(C)(C)O[C@@H]21 (some centres not stated) | 0.302% [at 28.7 µM] |  |
| CCC(C)C(=O)OC1CCC=C2C=CC(C)C(CCC3CC(O)CC(=O)O3)[C@@H]21 (some centres not stated) | -1.67% [at 28.7 µM] |  |
| CC(=O)OC1CCC2C3CCc4cc(O)ccc4C3CCC12C (configuration not stated) | 7.84% [at 28.7 µM] |  |
| CC[C@@]12CCCN3CCc4c(n(c5ccccc45)[C@](O)(C(=O)OC)C1)C32 (some centres not stated) | 9.4% [at 28.7 µM] |  |
| NC(C(=O)O)[C@@H]1CC(Cl)=NO1 (some centres not stated) |  | 2.51 µM (active) |
| CN1CC(=O)N=C1N | 4.33% [at 28.7 µM] |  |
| OCC1OC([S-])[C@H](O)C(O)C1O.[Au+] (some centres not stated) | -14.5% [at 28.7 µM] |  |
| CC(C)C1CCC(C(=O)NC(Cc2ccccc2)C(=O)O)CC1 (configuration not stated) | 3.42% [at 28.7 µM] |  |
| CCC(CCC(C)C1CCC2C3CC=C4CC(O)CC[C@@]4(C)C3CC[C@@]12C)C(C)C (some centres not stated) | 1.95% [at 28.7 µM] |  |
| C[C@]12CCC(=O)C=C1CCC1C2C(=O)C[C@]2(C)C1CC[C@]2(O)C(=O)CO (some centres not stated) | 1.14% [at 28.7 µM] |  |
| OCC1O[C@H](OC2C(CO)O[C@@](O)(CO)C2O)C(O)C(O)C1O (some centres not stated) | 6.72% [at 28.7 µM] |  |
| CC1(C)OC2CO[C@]3(COS(N)(=O)=O)OC(C)(C)OC3C2O1 (some centres not stated) | 3.63% [at 28.7 µM] |  |
| CC1(C)OC2CC(=O)OC[C@@]23C1CC(=O)[C@]1(C)C3CC[C@@]2(C)C(c3ccoc3)OC(=O)C3O[C@@]321 (some centres not stated) | -3.53% [at 28.7 µM] |  |
| CCOC(=O)C1=CC(OC(CC)CC)C(NC(C)=O)C(N)C1 (configuration not stated) | -0.917% [at 28.7 µM] |  |
| COC1C=CO[C@@]2(C)Oc3c(C)c(O)c4c(O)c(c5c(nc6cc(C)ccn65)c4c3C2=O)NC(=O)/C(C)=C\C=CC(C)C(O)[C@@H](C)C(O)C(C)[C@@H](OC(C)=O)C1C (some centres not stated) |  | 11.2 µM (active) |
| COC(=O)C(Cc1ccccc1)NC(=O)C(N)CC(=O)O (stereo not drawn) (H-Asp-Phe-OMe; configuration not given here) | 3.21% [at 28.7 µM] |  |
| C[C@]12C=CC(=O)C=C1CCC1C2C(O)C[C@]2(C)C1CC[C@]2(O)C(=O)CO (some centres not stated) | 2.46% [at 28.7 µM] |  |

| Compound | activity, negative = inhibition | Potency |
| --- | --- | --- |
| CC1(C)S[C@H]2C(NC(=O)[C@@H](N)c3ccc(O)cc3)C(=O)N2[C@@H]1C(=O)O (some centres not stated) | 5.54% [at 28.7 µM] |  |
| CC(C)=CCC[C@](C)(O)C1CC=C(C)CC1 (some centres not stated) | 0.356% [at 28.7 µM] |  |
| CO[C@]12C(COC(N)=O)C3=C(C(=O)C(C)=C(N)C3=O)N1CC1NC12 (some centres not stated) |  | 0.891 µM (active) |
| C[C@]1(c2ccccc2)OC(C(=O)O)=CC1=O | 12.6% [at 28.7 µM] |  |
| CC(=O)N[C@H](CC(C)C)C(=O)O | 6.71% [at 28.7 µM] |  |
| COc1ccc2cc(C(C)CO)ccc2c1 (configuration not stated) | 8.25% [at 28.7 µM] |  |
| COC1C=CO[C@@]2(C)Oc3c(C)c(O)c4c(O)c(c(C=NN5CCN(C)CC5)c(O)c4c3C2=O)NC(=O)/C(C)=C\C=CC(C)C(O)[C@@H](C)C(O)C(C)[C@H](OC(C)=O)C1C (some centres not stated) |  | 2.82 µM (active) |
| CC1CCC(C(C)C)C(=O)C1 (configuration not stated) | -9.89% [at 28.7 µM] |  |
| CNC1CC(N)[C@H](O)[C@@H](O[C@@H]2OC(CO)C3OC4(OC(C(N)CO)C(O)C(O)C4O)O[C@@H]3[C@H]2O)C1O (some centres not stated) | 8.32% [at 28.7 µM] |  |
| CCCC(=O)O[C@]1(C(=O)CO)CCC2[C@@H]3CCC4=CC(=O)CC[C@]4(C)C3C(O)C[C@]21C (some centres not stated) | 10.6% [at 28.7 µM] |  |
| CC(=O)[C@]1(O)CCC2C3C=C(Cl)C4=CC(=O)C5CC5[C@@]4(C)C3CC[C@]21C (some centres not stated) | -2.98% [at 28.7 µM] |  |
| CC(=O)N[C@@H]1C(O)OC(CO)C(O)C1O (some centres not stated) | -0.774% [at 28.7 µM] |  |
| C/C1=C2N=C(/C=C3N=C(/C(C)=C4\[N-]C(C)(C5N=C1C(C)(CCC(=O)NCC(C)OP(=O)([O-])O[C@H]1C(O)C(n6cnc7cc(C)c(C)cc76)O[C@@H]1CO)C5CC(N)=O)C(C)(CC(N)=O)C4CCC(N)=O)C(C)(CC(N)=O)C\3CCC(N)=O)C(C)(C)C/2CCC(N)=O.[CH2-]C1OC(n2cnc3c(N)ncnc32)C(O)C1O.[Co] (some centres not stated) | -28.8% [at 28.7 µM] |  |
| O=C1OC(CO)C(O)C(O)C1O (configuration not stated) | 1.19% [at 28.7 µM] |  |
| CNC1C(OC2C(O[C@@H]3C(O)C(O)[C@@H](N=C(N)N)C(O)C3N=C(N)N)OC(C)[C@@]2(O)CO)OC(CO)C(O)C1O (some centres not stated) | 0.941% [at 28.7 µM] |  |
| COc1cc(C2c3cc4c(cc3C(O[C@@H]3OC5COC(c6cccs6)OC5C(O)C3O)C3COC(=O)C23)OCO4)cc(OC)c1O (some centres not stated) |  | 2.24 µM (active) |
| Nc1nc2ncc(CNc3ccc(C(=O)NC(CCC(=O)O)C(=O)O)cc3)nc2c(=O)[nH]1 (configuration not stated) | -6.66% [at 28.7 µM] |  |

What follows are compounds tested on CP192 in the same assay as above. Settings: P. falciparum in erythrocytes, SYBR Green DNA, 72 h; series mostly up to 12.8 µM; activity, negative = inhibition: at the top concentration.
Summary of the method: as §1

| Compound | activity, negative = inhibition | Potency |
| --- | --- | --- |
| CN(C)CCCOC1C(C(O)CO)OC2OC(C)(C)O[C@@H]21 (some centres not stated) | 4.29% [at 28.7 µM] |  |
| CCC(C)C(=O)OC1CCC=C2C=CC(C)C(CCC3CC(O)CC(=O)O3)[C@@H]21 (some centres not stated) | -0.526% [at 28.7 µM] |  |
| CC(=O)OC1CCC2C3CCc4cc(O)ccc4C3CCC12C (configuration not stated) | -0.599% [at 28.7 µM] |  |
| CC[C@@]12CCCN3CCc4c(n(c5ccccc45)[C@](O)(C(=O)OC)C1)C32 (some centres not stated) | -1.34% [at 28.7 µM] |  |
| NC(C(=O)O)[C@@H]1CC(Cl)=NO1 (some centres not stated) |  | 3.38 µM (active) |
| CN1CC(=O)N=C1N | 6.11% [at 28.7 µM] |  |
| OCC1OC([S-])[C@H](O)C(O)C1O.[Au+] (some centres not stated) | 2.39% [at 28.7 µM] |  |
| CC(C)C1CCC(C(=O)NC(Cc2ccccc2)C(=O)O)CC1 (configuration not stated) | -20.3% [at 28.7 µM] |  |
| CCC(CCC(C)C1CCC2C3CC=C4CC(O)CC[C@@]4(C)C3CC[C@@]12C)C(C)C (some centres not stated) | 0.325% [at 28.7 µM] |  |
| C[C@]12CCC(=O)C=C1CCC1C2C(=O)C[C@]2(C)C1CC[C@]2(O)C(=O)CO (some centres not stated) | -24.2% [at 28.7 µM] |  |
| OCC1O[C@H](OC2C(CO)O[C@@](O)(CO)C2O)C(O)C(O)C1O (some centres not stated) | 22.6% [at 28.7 µM] |  |
| CC1(C)OC2CO[C@]3(COS(N)(=O)=O)OC(C)(C)OC3C2O1 (some centres not stated) | -5.6% [at 28.7 µM] |  |
| CC1(C)OC2CC(=O)OC[C@@]23C1CC(=O)[C@]1(C)C3CC[C@@]2(C)C(c3ccoc3)OC(=O)C3O[C@@]321 (some centres not stated) | -7.2% [at 28.7 µM] |  |
| CCOC(=O)C1=CC(OC(CC)CC)C(NC(C)=O)C(N)C1 (configuration not stated) | 1.71% [at 28.7 µM] |  |
| COC1C=CO[C@@]2(C)Oc3c(C)c(O)c4c(O)c(c5c(nc6cc(C)ccn65)c4c3C2=O)NC(=O)/C(C)=C\C=CC(C)C(O)[C@@H](C)C(O)C(C)[C@@H](OC(C)=O)C1C (some centres not stated) |  | 10.7 µM (active) |
| COC(=O)C(Cc1ccccc1)NC(=O)C(N)CC(=O)O (stereo not drawn) (H-Asp-Phe-OMe; configuration not given here) | 3.73% [at 28.7 µM] |  |
| C[C@]12C=CC(=O)C=C1CCC1C2C(O)C[C@]2(C)C1CC[C@]2(O)C(=O)CO (some centres not stated) | -14.1% [at 28.7 µM] |  |

| Compound | activity, negative = inhibition | Potency |
| --- | --- | --- |
| CC1(C)S[C@H]2C(NC(=O)[C@@H](N)c3ccc(O)cc3)C(=O)N2[C@@H]1C(=O)O (some centres not stated) | -4.98% [at 28.7 µM] |  |
| CC(C)=CCC[C@](C)(O)C1CC=C(C)CC1 (some centres not stated) | -0.183% [at 28.7 µM] |  |
| C[C@]1(c2ccccc2)OC(C(=O)O)=CC1=O | -3.99% [at 28.7 µM] |  |
| CC(=O)N[C@H](CC(C)C)C(=O)O | 10.7% [at 28.7 µM] |  |
| COc1ccc2cc(C(C)CO)ccc2c1 (configuration not stated) | 0.183% [at 28.7 µM] |  |
| COC1C=CO[C@@]2(C)Oc3c(C)c(O)c4c(O)c(c(C=NN5CCN(C)CC5)c(O)c4c3C2=O)NC(=O)/C(C)=C\C=CC(C)C(O)[C@@H](C)C(O)C(C)[C@H](OC(C)=O)C1C (some centres not stated) |  | 4.26 µM (active) |
| CC1CCC(C(C)C)C(=O)C1 (configuration not stated) | -2.1% [at 28.7 µM] |  |
| CNC1CC(N)[C@H](O)[C@@H](O[C@@H]2OC(CO)C3OC4(OC(C(N)CO)C(O)C(O)C4O)O[C@@H]3[C@H]2O)C1O (some centres not stated) | 2.96% [at 28.7 µM] |  |
| CCCC(=O)O[C@]1(C(=O)CO)CCC2[C@@H]3CCC4=CC(=O)CC[C@]4(C)C3C(O)C[C@]21C (some centres not stated) | -8.22% [at 28.7 µM] |  |
| CC(=O)[C@]1(O)CCC2C3C=C(Cl)C4=CC(=O)C5CC5[C@@]4(C)C3CC[C@]21C (some centres not stated) | -13.4% [at 28.7 µM] |  |
| CC(=O)N[C@@H]1C(O)OC(CO)C(O)C1O (some centres not stated) | -4.61% [at 28.7 µM] |  |
| C/C1=C2N=C(/C=C3N=C(/C(C)=C4\[N-]C(C)(C5N=C1C(C)(CCC(=O)NCC(C)OP(=O)([O-])O[C@H]1C(O)C(n6cnc7cc(C)c(C)cc76)O[C@@H]1CO)C5CC(N)=O)C(C)(CC(N)=O)C4CCC(N)=O)C(C)(CC(N)=O)C\3CCC(N)=O)C(C)(C)C/2CCC(N)=O.[CH2-]C1OC(n2cnc3c(N)ncnc32)C(O)C1O.[Co] (some centres not stated) | -7.96% [at 28.7 µM] |  |
| O=C1OC(CO)C(O)C(O)C1O (configuration not stated) | -6.1% [at 28.7 µM] |  |
| CNC1C(OC2C(O[C@@H]3C(O)C(O)[C@@H](N=C(N)N)C(O)C3N=C(N)N)OC(C)[C@@]2(O)CO)OC(CO)C(O)C1O (some centres not stated) | -3.01% [at 28.7 µM] |  |
| COc1cc(C2c3cc4c(cc3C(O[C@@H]3OC5COC(c6cccs6)OC5C(O)C3O)C3COC(=O)C23)OCO4)cc(OC)c1O (some centres not stated) |  | 4.26 µM (active) |
| Nc1nc2ncc(CNc3ccc(C(=O)NC(CCC(=O)O)C(=O)O)cc3)nc2c(=O)[nH]1 (configuration not stated) | -5.89% [at 28.7 µM] |  |
